A selection: hits, their analogues and other compounds. The true share with any hit is near 7.4%.
ELG1 genotoxic = inducers of genotoxicity in HEK293T ELG1-luciferase cells; 330,000 tested, 1.3% active; AID 504466; HEK293T ELG1-luciferase reporter, luminescence, 16 h; Potency, µM (titrated, usually from 46 µM), for inactives: at the highest dose activity change, positive = activation, most hits filed as activators; note: % of control where 0% means no effect; nearly all actives have a fitted effect of over 60% in size
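16 hr compound incubation (37 °C, 5% CO2) of HEK293T cells carrying luciferase-tagged ELG1; luciferase then measured by ONE-Glo luminescence after 30 min at RT.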
SMN2 splice enh = enhancers of SMN2 splice variant expression; HEK293 SMN2-luciferase splicing reporter, luminescence, 30-36 h; Potency, µM (doses to about 46.1 µM), for inactives: top-dose activity change, positive = activation, usual class: activators; 210,000 tested, 2.8% active; note: % of control where 0% means no effect; nearly all actives have a fitted effect of over 55% in size
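HEK293 cells carry an SMN2 […]–luciferase reporter in which exon 7 inclusion puts luciferase in frame. Cells were plated 10-12 h before compound addition, then incubated 30-36 h at 37C. ONE-Glo luminescence was read; sodium butyrate at 4.5 mM final served as control.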
FLuc modulator = firefly luciferase modulation, counter-screen for miR-21 project. P08659. purified FLuc, Km substrates, luminescence inhibition. 360,000 tested, 6.9% active. Potency, µM (series often up to 57.5 µM), for inactives: at the highest dose activity change, negative = inhibition, hits mostly inhibitors;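 note: plate controls were vehicle for no effect and reference inhibitor for full effect; nearly all actives have a fitted effect of over 55% in size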
Target sequence (P08659 whole entry, looked up): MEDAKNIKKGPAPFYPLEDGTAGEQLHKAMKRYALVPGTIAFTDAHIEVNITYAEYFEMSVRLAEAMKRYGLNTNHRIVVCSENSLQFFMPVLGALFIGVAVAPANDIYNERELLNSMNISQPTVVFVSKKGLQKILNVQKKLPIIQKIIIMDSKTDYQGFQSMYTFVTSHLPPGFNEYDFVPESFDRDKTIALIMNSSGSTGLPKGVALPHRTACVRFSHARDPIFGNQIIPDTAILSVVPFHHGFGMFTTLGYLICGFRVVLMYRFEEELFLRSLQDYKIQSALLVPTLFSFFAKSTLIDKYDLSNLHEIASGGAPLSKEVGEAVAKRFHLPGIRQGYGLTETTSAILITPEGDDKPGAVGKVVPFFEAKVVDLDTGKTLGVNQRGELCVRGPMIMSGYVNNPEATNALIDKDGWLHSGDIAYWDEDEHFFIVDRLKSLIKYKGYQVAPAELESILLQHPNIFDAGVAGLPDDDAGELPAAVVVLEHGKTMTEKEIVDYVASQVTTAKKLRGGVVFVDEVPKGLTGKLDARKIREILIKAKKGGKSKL
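Purified P. pyralis luciferase, 10 nM final, with Km-level 10 uM D-luciferin and 10 uM ATP in 50 mM Tris acetate pH 7.5, 10 mM Mg acetate, 0.01% Tween-20, 0.05% BSA; 6-point qHTS titration about 60 µM downward; luminescence read.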
NPC1 promoter act = NPC1 promoter activation | Huh7 NPC1 promoter luciferase reporter, 24 h | AID 485313 | Potency, µM (top dose mostly 9.22 µM), for inactives: at the top dose activation, hits mostly activators | 320,000 tested, 2.4% active; note: % of control where 0% means no effect; nearly all actives have a fitted effect of over 60% in size
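Luciferase expression driven by the NPC1 promoter was measured in stably transfected Huh7 cells after a 24 h compound incubation, using a luciferase reagent and a luminescence read.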
Rab9 promoter act = Rab9 promoter activation; Huh7 Rab9 promoter-luciferase reporter, luminescence, 24 h; Potency, µM (titrated, usually from 9.22 µM), for inactives: top-dose activation, negative = inhibition, actives largely listed as activators; 320,000 tested, 2.8% active; AID 485297; note: % of control where 0% means no effect; nearly all actives have a fitted effect of over 60% in size
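Huh7 cells stably carrying Rab9 promoter–luciferase reporter, plated 1500 cells/well, compound added after 2 h and incubated 24 h at 37 °C; luciferase luminescence then read after 10 min with detection reagent.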
* marks the source's active call; other numbers are inactive results; ? = inconclusive; / = not tested or not shown; [ ] = remark or other dose. Calls come from the whole dose curve; as a rule, active = well fitted curve in the direction sought with a large enough effect; inconclusive = small, poorly fitted or top-dose-only effect, or another doubt; inactive = no such curve, though single readings can be large; an effect the other way counts as inactive or inconclusive. Potency is the fitted concentration of half-maximal effect.

SMILES	ELG1 genotoxic	SMN2 splice enh	FLuc modulator	NPC1 promoter act	Rab9 promoter act
O=C(Cn1ncc2ccsc2c1=O)N1CCN(c2ccc(F)cc2)CC1	/	-17%	1%	/	/
C#Cc1ccc(CN2CCC(Oc3ccc(C(=O)NCc4ccccn4)cc3)CC2)cc1	-11%	/	1%	3%	0%
O=C(CCN1C(=O)/C(=C/c2cccs2)SC1=S)N1CCCCC1	7%	/	15µM*	-20%	-21%
CCCc1nnc(SCC(=O)Nc2nc(C)cs2)n1CCOC	?	/	-20%	0%	7%
COc1ccc2nc(Nc3sc4c(c3C(N)=O)CCCC4)sc2c1	17%	29%	11µM*	8%	3%
COC(=O)c1nc(NC(=O)C(C)(C)C)n[nH]1	5%	2%	24µM*	-2%	-4%
CCN(CC)S(=O)(=O)c1cc(NC(=O)CSc2nnc(-c3cccs3)o2)ccc1C	6%	29%	-18%	0%	-7%
COc1cccc(CC(=O)Nc2ccc(S(=O)(=O)N3CCCCC3)cc2)c1	-2%	/	/	/	/
Cc1ccc(NC(=O)CCCn2c(=O)c3cccn3c3ccccc32)cc1C	/	/	1%	/	/
Cn1c(SCC(=O)Nc2ccccc2)nc2ccccc2c1=O	-3%	/	-1%	-3%	-8%
Nc1nc(Cl)nc2c1ncn2[C@@H]1O[C@H](COP(=O)(O)OP(=O)(O)OP(=O)(O)O)[C@@H](O)[C@H]1O	/	/	/	1%[46.1 µM]	-4%[46.1 µM]
CCCCN(C)CCNC(=O)CCn1nc(-c2ccc(Cl)cc2)ccc1=O	2%	/	1%	-1%	-2%
Cc1ccc(NC(=O)CN2CCCCCC2)cc1Br	4%	-18%	-9%	7%	1%
O=C(NCc1ccc(Cl)cc1)c1cnc2sc(N3CCOCC3)nn2c1=O	/	/	-1%	/	/
COC(=O)[C@H]1C[C@@H]2CC[C@@H](O)C[C@@H]2N1Cc1c(F)cccc1Cl	/	4%	/	/	/
O=C(c1cc(-c2ccc(F)cc2)nc2ccccc12)N1CCN(C2CCS(=O)(=O)C2)CC1 (stereo not drawn)	0%	/	9.5µM*	9%	19%
C/C(=N\Nc1ccccc1[N+](=O)[O-])c1ccccc1O	21µM*	/	5.4µM*	8%	-1%
CC(C)c1ccc(-c2noc(SCC(=O)N3CCN(c4ccc(F)cc4)CC3)n2)cc1	/	/	-14%	/	/
CCOc1ccc2nc(NC(=O)CSc3ccc(Cl)cc3)sc2c1	25%	8%	?	2%	2%
O=C(c1cn(-c2ccccc2)nc1-c1ccc(Cl)s1)N1CCOCC1	2%	13%	17µM*	-2%	-8%
Cc1ccc(NC(=O)NC2CCCCCCC2)cc1	?	/	7.6µM*	1.3µM*	2.2µM*
Cc1cc(C)c(NC(=O)c2cc(C)nc3c2c(C)nn3-c2cccc(F)c2)c(C)c1	/	/	2%	/	/
N#C/C(=C\c1cccc(O)c1)c1nc2ccccc2o1	11%	/	8.5µM*	-2%	-10%
C/C(=N\Nc1ccccn1)c1cccs1	?	32µM*	6.7µM*	3.5µM*	3.2µM*
COc1ccccc1-c1ccc(/C=C2\C=CC(=O)O2)o1	12%	/	7.6µM*	-1%	-9%
SMILES	ELG1 genotoxic	SMN2 splice enh	FLuc modulator	NPC1 promoter act	Rab9 promoter act
CCOC(=O)N1CCN(c2ccc(C(=O)CC)cc2F)CC1	7%	-11%	-1%	0%	-4%
CCC(C)(C)NC(=S)Nc1ccc(-c2nc3ccc(C)cc3s2)cc1	9.2µM*	28%[1.84 µM]	2.7µM*	4.5µM*	2.8µM*
O=C(Nc1ccc(Cl)cc1)N1CCSCC1	1%	-7%	?	0%	-8%
Cc1cccc(NC(=O)/C(C#N)=C/c2ccc[nH]2)c1C	?	/	-12%	?	4µM*
C#C[C@]1(O)CCC2C3CCC4=C(CCC(=O)C4)C3CC[C@@]21C (stereo partly drawn)	/	5%	/	/	/
COC(=O)c1cc2c(s1)-c1ccc(OC)cc1CC2	?	/	9.5µM*	15%	?
COc1cccc(C(=O)N=c2sc3cc(S(C)(=O)=O)ccc3n2C)c1	?	7%	-14%	?	3.5µM*
O=C1C=CC2=C3c4cc(O)c(O)cc4C[C@@]3(O)COC2=C1	/	-20%	/	/	/
O=C(NCc1ccncc1)/C(=C/c1cccc([N+](=O)[O-])c1)NC(=O)c1ccccc1	-2%	/	5%	0%	13%
O=C(NC(=S)NCCN1CCOCC1)c1ccc(F)cc1	-1%	?	1%	-1%	-3%
Cc1cc(CN2CCN(CC(=O)Nc3cc(Cl)ccc3-n3cncn3)CC2)no1	-2%	/	1%	-1%	10%
O=C(c1ccc(S(=O)(=O)N2CCOCC2)cc1)N1CCc2ccccc21	-7%	/	-1%	-4%	6%
CN(C)c1ccc(/C=C2\SC(=S)N(Nc3ncc(C(F)(F)F)cc3Cl)C2=O)cc1	0%	7%	9.5µM*	5%	-2%
O=S(=O)(/N=C(/Nc1ccccn1)c1ccccc1)c1ccc(F)cc1	1%	/	1%	-1%	1%
O=C(CC(=O)c1ccccc1)c1ccccc1	/	13µM*	/	/	/
N#C/C(=C\c1ccccc1O)C(=O)Nc1cccnc1	?	/	3µM*	2.8µM*	1.6µM*
CC(=O)c1sc(NC(=O)c2cc(=O)c3ccccc3o2)nc1C	?	11µM*	7.6µM*	2.5µM*	3.2µM*
CCCCOC(=O)Nc1nnc(CC)s1	15µM*	14%	?	16%	?
Cc1ccccc1Nc1nc(N)nc(CSc2ccc(F)cc2)n1	8.2µM*	/	11µM*	2.5µM*	3.2µM*
Cc1ccc(S(=O)(=O)Oc2ccc(/C=N/N=C3/NC(=O)C(CC(=O)O)S3)cc2)cc1[N+](=O)[O-] (stereo not drawn)	5%	/	-2%	-4%	5%
COc1cc(N/N=C(\C)c2ccc(O)c(C)c2)nc(-c2ccccc2)n1	-7%	/	15µM*	-6%	-12%
Cc1cc(C)cc(NS(=O)(=O)c2ccc3c(c2)OCC(C(=O)N2CCCC2)O3)c1 (stereo not drawn)	/	/	-16%	/	/
